From PubChem BioAssay (NCATS)
Results filed as inconclusive are left out. Where a call stands in place of a potency, no number is given. The source made the active and inactive calls. The call rests on the fitted dose curve; in most records, active means well fitted activation curve with a large enough effect; inconclusive means small, poorly fitted or top-dose-only effect, or another doubt; inactive means no such curve, though single readings can be large or run the other way.

These compounds were tested against Rap guanine nucleotide exchange factor 3 (Homo sapiens) (UniProt O95398) (assay: Counterscreen qHTS for agonist of cAMP-regulated guanine nucleotide exchange factor 3 (EPAC1) (AID 1645889; further: nearly all actives have a fitted effect of over 40% in size)). Conditions: EPAC1 Rap1B-BODIPY-GDP exchange, fluorescence; series mostly up to 154 µM.
Summary of the method: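 Rap1B-BODIPY-GDP 250 nM + GDP 50 uM; cpds 7-pt, final 9.74 nM–152 uM (activator mode) or from 7.32 nM upwards (inhibitor mode); RT; FI 480/540 nm at 5 and 30 min, then ± cAMP, reread.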

Which Potency does the source give for `CC1COc2ccccc2N1S(=O)(=O)c1ccc(Cl)cc1` (configuration not stated) here?
The Potency was “inactive”.

`O=C(CSc1nnc(SCc2ccc(Cl)cc2)s1)N/N=C/c1ccc(C(=O)O)cc1` was tested. Which Potency did it give?
The Potency was “inactive”.

`CCOC(=O)C(C)Sc1ncc(OC)c(Sc2ccc(Cl)cc2)n1` (configuration not stated) was tested. Which Potency did it give?
Its Potency is “inactive”.

For `COc1cc(/C=C/[N+](=O)[O-])ccc1OCc1cccc(C(=O)O)c1`, which Potency is on record?
The Potency was “inactive”.

With `O=C(O)C1Nc2c(Cl)cc(Cl)c(Cl)c2C2C=CCC12` (configuration not stated) as the compound, how does the Potency read?
Its Potency is “inactive”.

How did the Potency turn out when `O=C(NC1CCCCC1)C(c1ccc(C(F)(F)F)cc1)n1c(=O)c(-c2ccco2)nc2ccccc21` (configuration not stated) was run?
Its Potency is “inactive”.

Which Potency does the source give for `O=S(=O)(c1cc(C(F)(F)F)ccc1Cl)N1CCN(c2ncnc3ccccc23)CC1` here?
The Potency was “inactive”.
